# From PMC5700166
# Where a chain is given by its changes, count along the chain named.
# Assays:
# Assay in all cases: protein-binding microarray (PBM); PBM: ~300 nM protein, 6 mM HEPES pH 7.8, 80 mM KCl, 0.5 mM EDTA, 0.5 mM EGTA, 6% glycerol, 35 ng/ul poly-dIdC, 1% milk, 1 h, room temperature; Ap Aiptasia and Nv Nematostella (sea anemones) / Co Capsaspora / Aq Amphimedon (sponge) / Dm Drosophila / Hu human; RHD is the Rel homology domain; high values mean tight binding
# Details in all cases: dsDNA, one strand shown
# [1] = biological target: T1, GST-Ap-NF-kB RHD (Exaiptasia pallida (Aiptasia), UniProt A0A913YAJ5 2-422)
# T1 sequence: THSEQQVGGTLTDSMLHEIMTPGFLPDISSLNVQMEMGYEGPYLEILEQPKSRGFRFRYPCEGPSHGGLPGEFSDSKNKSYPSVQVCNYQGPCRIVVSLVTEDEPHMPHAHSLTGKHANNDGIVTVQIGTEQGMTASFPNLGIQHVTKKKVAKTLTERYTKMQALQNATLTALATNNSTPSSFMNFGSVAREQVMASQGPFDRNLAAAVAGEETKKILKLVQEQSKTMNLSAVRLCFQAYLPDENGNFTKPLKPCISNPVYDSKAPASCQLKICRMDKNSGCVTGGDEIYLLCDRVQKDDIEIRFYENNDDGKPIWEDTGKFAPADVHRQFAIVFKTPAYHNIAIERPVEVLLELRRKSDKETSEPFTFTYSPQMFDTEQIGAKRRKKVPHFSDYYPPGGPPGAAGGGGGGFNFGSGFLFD
# [2] = biological target: T2, GST-Nv-NF-kB (Cys allele) (Nematostella vectensis, UniProt E5G601 2-411)
# T2 sequence: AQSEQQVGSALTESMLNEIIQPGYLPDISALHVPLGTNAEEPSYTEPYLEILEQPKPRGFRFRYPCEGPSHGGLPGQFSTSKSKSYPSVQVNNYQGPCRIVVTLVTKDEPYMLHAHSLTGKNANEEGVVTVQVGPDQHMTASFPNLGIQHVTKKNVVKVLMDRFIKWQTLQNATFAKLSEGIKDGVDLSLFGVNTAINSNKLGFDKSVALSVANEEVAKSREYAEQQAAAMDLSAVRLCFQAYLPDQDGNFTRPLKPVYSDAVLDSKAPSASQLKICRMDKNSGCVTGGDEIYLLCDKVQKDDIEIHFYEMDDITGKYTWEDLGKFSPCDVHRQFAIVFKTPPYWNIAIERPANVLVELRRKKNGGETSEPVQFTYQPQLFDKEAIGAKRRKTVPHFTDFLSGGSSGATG
# [3] = biological target: T3, GST-Nv-NF-kB (Ser allele) (Nematostella vectensis, UniProt A7UNT2 2-411)
# T3 sequence: T2 sequence with Q21R, C66S, S207N, E215Q, V217A, E225K, A268E, D399E
# [4] = biological target: T4, GST-Co-NF-kB (Capsaspora owczarzaki, UniProt F1ARL5 200-546)
# T4 sequence: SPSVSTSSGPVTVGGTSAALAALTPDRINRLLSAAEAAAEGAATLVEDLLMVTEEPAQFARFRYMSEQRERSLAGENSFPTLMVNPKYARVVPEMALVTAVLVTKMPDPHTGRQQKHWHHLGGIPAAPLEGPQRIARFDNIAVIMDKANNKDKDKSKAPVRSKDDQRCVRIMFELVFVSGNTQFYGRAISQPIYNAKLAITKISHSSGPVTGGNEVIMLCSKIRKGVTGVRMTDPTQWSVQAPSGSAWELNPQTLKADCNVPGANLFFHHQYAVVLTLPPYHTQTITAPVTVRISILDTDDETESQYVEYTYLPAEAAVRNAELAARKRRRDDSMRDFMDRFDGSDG
# [5] = biological target: T5, GST-Dm-Relish (Drosophila melanogaster, UniProt Q94527 99-473)
# T5 sequence: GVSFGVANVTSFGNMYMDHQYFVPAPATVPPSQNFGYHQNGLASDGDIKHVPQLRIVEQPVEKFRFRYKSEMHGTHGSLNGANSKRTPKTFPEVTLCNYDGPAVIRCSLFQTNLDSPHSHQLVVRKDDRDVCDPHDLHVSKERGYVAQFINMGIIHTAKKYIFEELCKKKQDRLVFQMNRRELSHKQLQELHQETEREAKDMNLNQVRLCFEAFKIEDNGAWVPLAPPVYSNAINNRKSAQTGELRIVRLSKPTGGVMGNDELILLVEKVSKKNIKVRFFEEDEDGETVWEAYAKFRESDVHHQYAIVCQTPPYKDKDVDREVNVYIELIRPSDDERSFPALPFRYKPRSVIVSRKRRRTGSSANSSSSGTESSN
# [6] = biological target: T6, GST-Aq-NF-kB (Amphimedon queenslandica, UniProt A9Y5G7 2-389)
# T6 sequence: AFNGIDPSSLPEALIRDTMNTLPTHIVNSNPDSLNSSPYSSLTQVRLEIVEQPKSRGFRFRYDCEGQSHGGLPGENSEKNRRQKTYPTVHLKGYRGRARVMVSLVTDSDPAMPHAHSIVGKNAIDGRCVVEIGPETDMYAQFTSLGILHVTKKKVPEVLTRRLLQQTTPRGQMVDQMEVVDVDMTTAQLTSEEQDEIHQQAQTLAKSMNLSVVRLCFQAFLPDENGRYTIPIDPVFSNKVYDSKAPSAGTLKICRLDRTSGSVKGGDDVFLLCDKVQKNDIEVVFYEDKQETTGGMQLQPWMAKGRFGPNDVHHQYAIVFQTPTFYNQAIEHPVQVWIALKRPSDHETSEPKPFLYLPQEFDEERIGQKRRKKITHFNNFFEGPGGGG
# [7] = biological target: GST-Hu-p50 (Homo sapiens, UniProt P19838 7-356)
# GST-Hu-p50, sequence (P19838 7-356): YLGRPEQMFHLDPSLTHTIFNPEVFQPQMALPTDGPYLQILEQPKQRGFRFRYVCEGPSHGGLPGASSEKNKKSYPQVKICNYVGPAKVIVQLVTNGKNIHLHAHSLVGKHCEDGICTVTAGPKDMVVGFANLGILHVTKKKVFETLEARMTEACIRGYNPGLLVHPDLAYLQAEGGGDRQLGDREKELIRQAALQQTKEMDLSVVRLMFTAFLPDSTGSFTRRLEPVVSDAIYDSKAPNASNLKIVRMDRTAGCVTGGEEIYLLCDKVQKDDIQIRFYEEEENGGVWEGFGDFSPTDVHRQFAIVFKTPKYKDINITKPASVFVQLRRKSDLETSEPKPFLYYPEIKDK
Sequence,binding signal [1] [z-score],binding signal [2] [z-score],binding signal [3] [z-score],binding signal [4] [z-score],binding signal [5] [z-score],binding signal [6] [z-score],binding signal [7] [z-score]
CCGATTAACATCACTATATTCCCTGATGTTAATCGGGTCTTGATTCGCTTGACGCTGCTG,3.08,3.16,3.56,3.19,1.62,2.6,1.77
CCGATTAACATCACTATACCCCCTGATGTTAATCGGGTCTTGATTCGCTTGACGCTGCTG,4.71,2.52,3.85,4.36,2.21,2.68,3.41
CCGATTAACATCAAAACGTCCCCTGATGTTAATCGGGTCTTGATTCGCTTGACGCTGCTG,6.23,6.41,6.45,5.34,5.03,6.19,5.59
CCGATTAACATCAAATTCCCAGGTGATGTTAATCGGGTCTTGATTCGCTTGACGCTGCTG,2.43,3.11,3.64,3.53,3.69,2.4,4.02
CCGATTAACATCAGGGGATGAACTGATGTTAATCGGGTCTTGATTCGCTTGACGCTGCTG,2.44,3.65,4.24,3.23,7.62,3.73,2.94
CCGATTAACATCAAGAAATTCCCTGATGTTAATCGGGTCTTGATTCGCTTGACGCTGCTG,5.84,8.19,8.01,4.57,5.32,6.81,5.84
CCGATTAACATCAAGATATTCCCTGATGTTAATCGGGTCTTGATTCGCTTGACGCTGCTG,4.46,4.57,5.05,3.05,2.34,4.02,2.44
CCGATTAACATCAGGGGGAAATATGATGTTAATCGGGTCTTGATTCGCTTGACGCTGCTG,7.3,8.58,10.6,11.1,4.77,6.38,7.38
CCGATTAACATCAGGGGGAAAAATGATGTTAATCGGGTCTTGATTCGCTTGACGCTGCTG,6.66,7.33,9.96,11.6,4.64,5.88,7.07
CCGATTAACATCAGGGGATTACATGATGTTAATCGGGTCTTGATTCGCTTGACGCTGCTG,6.52,6.73,8.01,3.12,8,5.64,5.79
CCGATTAACATCAGGGAAACACATGATGTTAATCGGGTCTTGATTCGCTTGACGCTGCTG,2.17,2.95,3.46,3.05,6.06,3.52,1.39
CCGATTAACATCAGAAATGTCCCTGATGTTAATCGGGTCTTGATTCGCTTGACGCTGCTG,2.83,4.85,4.61,1.29,3.1,4.94,4.36
